This passage reports inhibition results from PubChem BioAssay.

Calls of active or inactive are those of the source. No rule for the calls is given here.

The experiment deals with Pantothenate synthetase (Mycobacterium tuberculosis (strain ATCC 25618 / H37Rv)) (UniProt P9WIL5). The experiment can be described thus: Recombinant Mtb pantothenate synthetase (PanC) inhibitors, coupled enzyme, confirmatory (AID 375).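 Also: 0% = full reaction with vehicle and 100% = no enzyme background.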 To be noted: coupled enzyme assay; at 10 µM, active compounds read high.
Pantothenate synthetase (Mycobacterium tuberculosis (strain ATCC 25618 / H37Rv)), sequence (P9WIL5 whole entry, looked up): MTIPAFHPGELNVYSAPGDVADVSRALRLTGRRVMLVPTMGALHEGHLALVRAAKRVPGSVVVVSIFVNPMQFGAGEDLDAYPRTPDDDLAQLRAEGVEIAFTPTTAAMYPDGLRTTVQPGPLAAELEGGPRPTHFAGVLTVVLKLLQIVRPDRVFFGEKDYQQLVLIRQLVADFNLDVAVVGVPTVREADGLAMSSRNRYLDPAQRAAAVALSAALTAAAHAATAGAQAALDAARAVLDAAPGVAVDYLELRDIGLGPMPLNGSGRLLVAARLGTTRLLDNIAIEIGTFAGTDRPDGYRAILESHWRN
Consider `COCCCC/C(=N\OCCN)c1ccc(C(F)(F)F)cc1`, for which the inhibition (as a rule, the change of the read-out against control, counted positive when it falls) was 0% (inactive). To `CC(C)=CC(=O)N1CCCc2ccccc21` belongs 13% (inactive); to `CCOC(=O)c1sc(NC(=O)c2noc3c2CCCC3)c(C(=O)OCC)c1C`, 0% (inactive). As to `Cn1c(=O)c2[nH]cnc2n(C)c1=O`, the inhibition is 1% (inactive). To `Cc1ccccc1NC(=O)CN1CCC(NC(=O)Nc2ccccc2)CC1` belongs 4% (inactive); to `COc1cc(OC)c(NC(=O)c2ccco2)cc1Cl`, 0% (inactive); to `COc1cccc(OCCSc2nnc3sc4ccccc4n23)c1`, 0% (inactive). To `Cc1ccc(C(=O)Nc2ccc(Cl)cn2)cc1S(=O)(=O)N1CCOCC1` belongs 0% (inactive); to `Cc1nn(Cc2ccccc2Cl)c(C)c1NC(=O)C1C2CCC(O2)C1C(=O)O` (stereo not given), 1% (inactive). To `CCOC(=O)c1[nH]c2ccccc2c1NC(=O)c1ccco1` belongs 0% (inactive). Take `Nc1nc2n(n1)C(c1cccc(Cl)c1)CC(c1ccc(F)cc1)N2` (stereo not given): the inhibition was 0% (inactive). To `COc1ccc(-n2c(Cc3cccn3C)nnc2SCC(N)=O)cc1` belongs 0% (inactive); to `Cc1cc(C)nc(SCC(=O)Nc2ncc3c(n2)CCCC3=O)n1`, 0% (inactive). To `Cc1cn([C@H]2C[C@H](N=[N+]=[N-])[C@@H](CO)O2)c(=O)[nH]c1=O` belongs 0% (inactive); to `O=c1[nH]c(/C(=N\O)c2ccccc2)no1`, 0% (inactive). With `N#Cc1ccccc1Cn1c(=O)n(Cc2ccc(C(=O)NCc3ccco3)cc2)c(=O)c2ccccc21`, the inhibition was 0% (inactive). To `O=C(Nc1ncnc2sc3c(c12)CCCCC3)c1ccco1` belongs 10% (inactive); to `O=C(O)CCc1ccc(-c2cccs2)n1CCC(=O)O`, 1% (inactive); to `Cn1c(=O)c2ncn(CC(=O)NCCOc3ccccc3)c2n(C)c1=O`, 0% (inactive). In the case of `COc1cc2c(=O)nc3n(c2cc1OC)C(c1ccccc1)N=C(N)N3` (stereo not given), the inhibition was 0% (inactive). Consider `Oc1ccc(-c2n[nH]c(=S)n2Cc2ccccc2)cc1`, for which the inhibition is 0% (inactive). For `O=C(O)C1CC=CCC1C(=O)Nc1ccc(S(=O)(=O)N2CCCc3ccccc32)cc1` (stereo not given), the inhibition is 0% (inactive). As to `O=C(CN(c1ccc(F)cc1)S(=O)(=O)c1ccc2c(c1)OCCO2)Nc1ccc2c(c1)OCO2`, the inhibition was 3% (inactive).

As to `Cc1cccc(N2CCN(S(=O)(=O)c3ccc4c(c3)CCC(=O)N4)CC2C)c1` (stereo not given), the inhibition was 6% (inactive). `CCOC(=O)CSc1nnc(Cn2nnc(-c3ccccc3)n2)n1CC`: the inhibition is 4% (inactive). For the molecule `CC(=O)Oc1ccc(-c2ccc(C(=O)O)cc2)cc1`, the inhibition is 4% (inactive). Consider `CCOC(=O)N1CCN(c2c(NCC3CCN(Cc4cccc(C)c4)CC3)c(=O)c2=O)CC1`, for which the inhibition was 4% (inactive). Consider `Nn1c(SCc2csc(-c3ccccc3)n2)nnc1-c1cccs1`, for which the inhibition is 0% (inactive). As to `CCOC(=O)c1cc(C(C)(C)C)oc1CN`, the inhibition was 0% (inactive). To `Cc1nn(Cc2ccccc2)c(C)c1NC(=O)CCC(=O)O` belongs 2% (inactive); to `COc1ccc2cc(C(c3nnnn3C3CCCCC3)N3CCCCCC3)c3nnnn3c2c1` (stereo not given), 3% (inactive); to `CCN(CCCCOC(=O)c1ccc(OC)c(OC)c1)C(C)Cc1ccc(OC)cc1` (stereo not given), 9% (inactive).

With `Nc1ncnc2oc(-c3ccco3)c(-c3ccco3)c12`, the inhibition was 2% (inactive). For `CCOC(=O)N1CCN(C(=O)c2cnn(-c3ccccc3)c2NC(=O)c2ccccc2F)CC1` the value was 0% (inactive); for `O=C1OCCC1Sc1ncnc2sc3c(c12)CCC3` (stereo not given), 0% (inactive). To `Cc1nc2ccccc2c2oc(C(=O)NCC3COc4ccccc4O3)cc12` (stereo not given) belongs 0% (inactive); to `COc1ccc(OC)c(C2=Nn3c(nnc3C3CCCCC3)SC2)c1`, 0% (inactive). For `Cc1nn(-c2ccc(F)cc2)c2sc(C(=O)N3CCCCCC3)cc12` the value was 0% (inactive).

On to `CCSc1cc(C2C(C(=O)OC)=C(C)NC3=C2C(=O)CCC3)c(C)o1` (stereo not given), for which the inhibition is 0% (inactive).

For `COc1ccccc1-c1ccc(Nc2cccc(C(C)=O)c2)nn1`, the inhibition is 0% (inactive).
